In PubChem BioAssay (NCI):
This is part of a sample that, as a whole, favours compounds with a hit. Of some 83,000 tested, about 20% had one in any assay.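 Step 1: grow cells in 96-well plates. Step 2: add test compound at a single concentration. Step 3: incubate 48 h. Step 4: record percent growth.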 Active and inactive are the calls of the source. The calls were made as follows: active = growth percent below 10; inactive = the rest.

Legend:
Test in all cases: NCI-60 one-dose screen, 48 h (100 = growth as untreated, 0 = no growth, -100 = all killed)
Conditions in all cases: 10 µM unless noted
[1] = test system: HCT-15 colon
[2] = test system: HT29 colon
[3] = test system: SNB-75 CNS
[4] = test system: SNB-19 CNS
[5] = test system: U251 CNS
[6] = test system: PC-3 prostate
[7] = test system: SK-MEL-5 melanoma
[8] = test system: UACC-62 melanoma
[9] = test system: LOX IMVI melanoma
[10] = test system: SK-MEL-28 melanoma
[11] = test system: SK-MEL-2 melanoma
[12] = test system: EKVX NSCLC
[13] = test system: SN12C renal
[14] = test system: UO-31 renal
[15] = test system: TK-10 renal
[16] = test system: ACHN renal
[17] = test system: CAKI-1 renal
[18] = test system: A498 renal
[19] = test system: CCRF-CEM leukemia
[20] = test system: MOLT-4 leukemia

Measured: growth

C=C1C(=O)O[C@H]2[C@H]1CC/C(COC(=O)NCc1cc(OC)cc(OC)c1)=C\CC[C@@]1(C)O[C@@H]21
active: [1] 1.86% | [2] -40.2% | [8] -44.9% | [9] -31% | [10] -20.2% | [13] 7.86% | [14] -58.4% | [15] -1.01% | [16] 5.79% | [17] -15.1% | [19] 2.4% | [20] -3.45%
inactive: [3] 59.3% | [4] 42.3% | [5] 40.7% | [6] 30.2% | [7] 84.9% | [11] 23.2% | [12] 40.5% | [18] 68%

COc1ccc(/C(=N\O)c2cc(OC)c(OC)c(OC)c2)c(OC)c1N
inactive: [1] 11.3% | [4] 32.8% | [5] 18.3% | [6] 20.9% | [7] 11.3% | [8] 30% | [9] 42.5% | [10] 59.3% | [11] 35.1% | [12] 47.3% | [13] 44.4% | [14] 50.3% | [16] 40.5% | [17] 28.1% | [19] 12.6% | [20] 24.1%
active: [2] 4.28% | [3] -8.55% | [15] 9.72% | [18] -19.3%

O=S(=O)(NCCNc1cc(-c2cn(-c3ccccc3)nc2-c2ccccc2)ccn1)c1cccc2ccccc12
inactive: [1] 43.4% | [2] 23.6% | [3] 59% | [4] 67% | [5] 53.3% | [6] 15.3% | [7] 26.5% | [8] 56.5% | [9] 45.8% | [10] 62.9% | [11] 89.5% | [12] 36.5% | [13] 58.9% | [14] 22.3% | [15] 66.8% | [16] 51.7% | [17] 49.8% | [18] 72.5% | [19] 83.5% | [20] 28.4%

C=C1C(=O)O[C@H]2[C@H]1CC/C(COC(=O)NCCc1ccc(OC)cc1)=C\CC[C@@]1(C)O[C@@H]21
active: [1] -7.21% | [2] -58.3% | [8] -46.7% | [9] -26.8% | [10] -5.94% | [14] -82.8% | [15] -7.32% | [16] -6.86% | [17] -2.71% | [19] 3.44% | [20] 2.83%
inactive: [3] 79.4% | [4] 45.8% | [5] 59.3% | [6] 45.6% | [7] 72.3% | [11] 63.4% | [12] 53.3% | [13] 11.7% | [18] 62%

NC(=O)c1cccc(N2Cc3ccccc3OC3=C2C(=O)c2c(O)ccc(O)c2C3=O)c1
inactive: [18] 62.1%
active: [1] -49.7% | [2] -55.8% | [3] 6.48% | [4] 1% | [5] -7.38% | [6] -44.5% | [7] -7.12% | [8] -86.1% | [9] -63.5% | [10] -85.6% | [11] -38.7% | [12] -0.27% | [13] -53.5% | [14] -86.7% | [15] -99.7% | [16] -93.7% | [17] -99.4% | [19] -8.27% | [20] -36.2%

CC(=O)Oc1cccc(OC(C)=O)c1OC(C)=O
inactive: [1] 101% | [2] 110% | [3] 88.4% | [4] 105% | [5] 95.6% | [6] 89.6% | [7] 93.8% | [8] 96.8% | [9] 95.2% | [10] 104% | [11] 103% | [12] 95.4% | [13] 99.4% | [14] 76.6% | [15] 107% | [16] 102% | [17] 84% | [18] 87.3% | [19] 100% | [20] 82.4%

COc1ccc(/C(=N/O)c2cc(F)c(F)c(OC)c2F)cc1O
inactive: [1] 22.9% | [2] 28% | [4] 38.8% | [5] 18.2% | [6] 21.5% | [7] 14.1% | [8] 29.8% | [9] 46.5% | [10] 66.9% | [12] 45.5% | [13] 45.7% | [14] 52.6% | [15] 88.7% | [16] 48.4% | [17] 28.1% | [19] 15.5% | [20] 37.4%
active: [3] -11% | [11] 3.65% | [18] 2.7%

C=C1C(=O)O[C@H]2[C@H]1CC/C(COC(=O)NCc1ccc(OC)cc1)=C\CC[C@@]1(C)O[C@@H]21
inactive: [1] 12.9% | [3] 96.4% | [4] 61.7% | [5] 67.4% | [6] 52.9% | [7] 87% | [8] 27.5% | [9] 13.9% | [10] 51.2% | [11] 53.4% | [12] 75.9% | [13] 32.8% | [14] 18.4% | [15] 31.2% | [17] 15% | [18] 89.4% | [20] 24.2%
active: [2] -4.4% | [16] 4.28% | [19] 3.72%

O=C1NC(Cc2c[nH]c3ccccc23)C(=O)N1Cc1ccc(Cl)cc1 (stereo not given)
inactive: [1] 99.6% | [2] 105% | [3] 90.1% | [4] 103% | [5] 94.1% | [6] 90.5% | [7] 95% | [8] 86.1% | [9] 89.1% | [10] 109% | [11] 66.3% | [12] 103% | [13] 99.7% | [14] 76% | [15] 135% | [16] 95% | [17] 86.9% | [18] 78.9% | [19] 70.1% | [20] 85.4%

C/C(=N\NC(=O)CC#N)c1cc2cc(Cl)ccc2o1
inactive: [1] 94.7% | [2] 97.2% | [3] 91% | [4] 77.9% | [5] 89.3% | [6] 92.4% | [7] 84.2% | [8] 91% | [9] 103% | [10] 110% | [11] 96.4% | [12] 33.6% | [13] 93.1% | [14] 108% | [15] 114% | [16] 96.1% | [17] 89.2% | [18] 111% | [19] 70.2% | [20] 87.4%

O=S(=O)(NCCCNc1nccc(-c2c(-c3ccc(F)c(O)c3)nc3sccn23)n1)c1ccc(Cl)cc1
active: [8] 6.74%
inactive: [1] 82.7% | [2] 70.1% | [3] 122% | [4] 115% | [5] 84.5% | [6] 58.7% | [7] 47.2% | [9] 45.5% | [10] 23.3% | [11] 27.7% | [12] 101% | [13] 77.4% | [14] 67.8% | [15] 135% | [16] 65.9% | [17] 54.7% | [18] 109% | [19] 35.2% | [20] 46.1%

COc1cc(-n2nc(C(=O)Nc3ccc(C(=O)O)cc3)nc2-c2ccccc2)cc(OC)c1OC
inactive: [1] 89.3% | [2] 103% | [3] 94.1% | [4] 91.9% | [5] 102% | [6] 71.3% | [7] 107% | [8] 95.1% | [9] 101% | [10] 115% | [11] 106% | [12] 53% | [13] 82.1% | [14] 58.6% | [15] 79.1% | [16] 36.1% | [17] 52.2% | [18] 62.9% | [19] 89% | [20] 95.8%

COc1cc(/C=C/C(=O)c2ccccc2O)ccc1OCCCOc1cc2c(cc1OC)C(=O)N1CCC[C@H]1C=N2
active: [1] -3.51% | [2] -41.4% | [3] -57.7% | [4] -1.67% | [5] -74.7% | [7] -76.5% | [8] -82.4% | [9] -60.8% | [10] -64.3% | [11] -61.1% | [13] 6.22% | [14] -54.5% | [15] -27.9% | [16] -13.8% | [17] -35.3% | [18] -68.4% | [19] 5.24% | [20] -11.2%
inactive: [6] 10.7% | [12] 19.7%

O=S(=O)(NCCCNc1cc(-c2cn(-c3ccccc3)nc2-c2cccc(O)c2)ccn1)c1ccc(C(F)(F)F)cc1
active: [1] 5.17% | [2] 2.83% | [7] 8.74%
inactive: [3] 31.5% | [4] 51.4% | [5] 36.8% | [6] 13.7% | [8] 27.4% | [9] 27.4% | [10] 21.7% | [11] 72.7% | [12] 40.8% | [13] 50.1% | [14] 24.9% | [15] 77.7% | [16] 31.5% | [17] 34.7% | [18] 57.2% | [19] 30.2% | [20] 16%
